According to PubChem BioAssay (NCATS):
Results filed as inconclusive are left out. Values without a mark were called inactive. The call rests on the fitted dose curve; in most records, active means well fitted curve in the direction sought with a large enough effect; inconclusive means small, poorly fitted or top-dose-only effect, or another doubt; inactive means no such curve, though single readings can be large or run the other way.

assay: qHTS Assay for Identifying Gametocytocidal Compounds (AID 743244);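 further: actives lower the fluorescent signal which means gametocytes are killed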; details: P. falciparum 3D7 stage III-V gametocytes, alamarBlue, 72 h; max response: hits give low values
Method in brief: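 3D7 gametocytes, stages III–V, 20,000/well; cpd 72 h, 37 °C/5% CO2; + alamarBlue 24 h; fluor. Ex 525/Em 598.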
On the % scale 0 is the no-effect control and ±100 the full control effect.

SMILES	max response [%]
OC(CCN1CCCC1)(c1ccccc1)C1CCCCC1 (centres undefined)	3.62
CC(=O)OCC(=O)[C@@]1(O)CC[C@H]2[C@@H]3CCC4=CC(=O)C=C[C@]4(C)[C@@]3(F)[C@@H](O)C[C@@]21C	18.9
CCC(C)(CN(C)C)OC(=O)c1ccccc1 (centres undefined)	-2.53
COCC(=O)Nc1c(I)c(C(=O)NCC(O)CO)c(I)c(C(=O)N(C)CC(O)CO)c1I (centres undefined)	10.5
CCOC(=O)OC(C)OC(=O)[C@@H]1N2C(=O)[C@@H](NC(=O)[C@H](N)c3ccccc3)[C@H]2SC1(C)C (some centres undefined)	15.8
C[N+]1(C)CCCC(OC(=O)C(O)(c2ccccc2)c2ccccc2)C1 (centres undefined)	8.34
C/C(=C(\CCO)SS/C(CCO)=C(\C)N(C=O)Cc1cnc(C)nc1N)N(C=O)Cc1cnc(C)nc1N	-3.83
CC(=O)N[C@@H](CC(C)C)C(=O)O	-15.3
O=C(NCC(O)CO)c1c(I)c(C(=O)NCC(O)CO)c(I)c(N(CCO)C(=O)CO)c1I (centres undefined)	8.95
CC1(C)S[C@@H]2[C@H](N=CN3CCCCCC3)C(=O)N2[C@H]1C(=O)O	-2.77
CC(=O)N1C[C@H](O)C[C@H]1C(=O)O	11.8
Cc1ccsc1/C=C/C1=NCCCN1C	6.27
NS(=O)(=O)c1cc(C2(O)NC(=O)c3ccccc32)ccc1Cl (centres undefined)	0.268
CC(=O)N(CC(O)CN(C(C)=O)c1c(I)c(C(=O)NCC(O)CO)c(I)c(C(=O)NCC(O)CO)c1I)c1c(I)c(C(=O)NCC(O)CO)c(I)c(C(=O)NCC(O)CO)c1I (centres undefined)	-5.28
